# Assay results reported in PubChem BioAssay (NCATS).
# “And” between values parts separate entries of the source, which are not always exact repeats. Equal entries are not always repeated. Unmarked numbers belong to inactive results. Records with an inconclusive call do not appear. Entries that show only a call come without a potency. The source made the active and inactive calls. Unless noted, calls come from the whole dose curve; as a rule, active = well fitted curve in the direction sought with a large enough effect; inconclusive = small, poorly fitted or top-dose-only effect, or another doubt; inactive = no such curve, though single readings can be large; an effect the other way counts as inactive or inconclusive.
# Columns and labels:
# [1] = biological target: Voltage-gated inwardly rectifying potassium channel KCNH2 (Homo sapiens) (UniProt Q12809); test: qHTS Assay for Small Molecule Inhibitors of the Human hERG Channel Activity (AID 588834);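 note: lower thallium flux fluorescence means stronger hERG block; nearly all actives have a fitted effect of over 50% in size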; note: potency is the fitted concentration of half-maximal effect
# Chain of Voltage-gated inwardly rectifying potassium channel KCNH2 (Homo sapiens) (Q12809 whole entry, looked up): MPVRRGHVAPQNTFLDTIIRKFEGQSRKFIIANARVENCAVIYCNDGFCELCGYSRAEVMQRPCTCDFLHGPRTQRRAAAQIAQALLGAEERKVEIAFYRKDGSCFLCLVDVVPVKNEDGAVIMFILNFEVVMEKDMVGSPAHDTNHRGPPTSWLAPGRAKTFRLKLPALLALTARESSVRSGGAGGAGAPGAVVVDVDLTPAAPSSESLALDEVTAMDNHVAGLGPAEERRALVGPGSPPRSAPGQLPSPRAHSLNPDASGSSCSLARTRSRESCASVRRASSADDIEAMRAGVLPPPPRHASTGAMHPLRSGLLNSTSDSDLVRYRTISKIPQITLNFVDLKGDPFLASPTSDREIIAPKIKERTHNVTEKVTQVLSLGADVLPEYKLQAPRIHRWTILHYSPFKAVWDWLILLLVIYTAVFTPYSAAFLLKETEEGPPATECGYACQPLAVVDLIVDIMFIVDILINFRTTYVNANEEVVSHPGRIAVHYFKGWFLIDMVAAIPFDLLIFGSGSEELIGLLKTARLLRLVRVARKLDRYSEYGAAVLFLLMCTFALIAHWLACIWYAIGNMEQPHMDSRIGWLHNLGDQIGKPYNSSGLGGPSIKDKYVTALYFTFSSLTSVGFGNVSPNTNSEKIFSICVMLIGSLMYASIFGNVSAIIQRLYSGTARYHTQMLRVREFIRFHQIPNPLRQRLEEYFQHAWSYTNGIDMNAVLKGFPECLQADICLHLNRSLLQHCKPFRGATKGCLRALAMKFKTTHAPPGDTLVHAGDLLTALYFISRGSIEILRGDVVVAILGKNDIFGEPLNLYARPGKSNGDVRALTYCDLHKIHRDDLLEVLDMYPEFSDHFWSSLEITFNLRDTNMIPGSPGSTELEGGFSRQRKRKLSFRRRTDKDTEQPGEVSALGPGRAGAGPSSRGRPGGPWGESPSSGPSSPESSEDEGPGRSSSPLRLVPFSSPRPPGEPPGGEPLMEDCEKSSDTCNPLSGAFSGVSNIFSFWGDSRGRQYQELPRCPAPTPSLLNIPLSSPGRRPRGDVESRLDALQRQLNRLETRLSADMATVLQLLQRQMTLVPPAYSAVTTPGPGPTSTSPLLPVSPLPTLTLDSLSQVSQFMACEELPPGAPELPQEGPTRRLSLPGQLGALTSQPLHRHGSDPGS
# Procedure, shortened: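 U2OS cells BacMam-transduced with hERG, 2000 cells/well, compound ~10 min at 37 °C before stimulation buffer. FluxOR thallium flux fluorescence read kinetically on FDSS; decrease indicates block; AC50 from Hill fits.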
# [2] = biological target: Thyroid hormone receptor beta (Homo sapiens) (UniProt P10828); test: qHTS assay for small molecule antagonists of thyroid hormone receptor beta signaling (AID 588547; active = well fitted inhibition curve with a large enough effect in the signal ratio, with a control signal flat, not every such curve was filed as active; the % refers to the signal ratio;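 note: cells stimulated with 0.4 nM T3 agonist during compound exposure; series mostly up to about 77 µM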); details: TR-UAS-bla HEK293, beta-lactamase ratio, antagonist mode, 18 h
# Chain of Thyroid hormone receptor beta (Homo sapiens) (P10828 whole entry, looked up): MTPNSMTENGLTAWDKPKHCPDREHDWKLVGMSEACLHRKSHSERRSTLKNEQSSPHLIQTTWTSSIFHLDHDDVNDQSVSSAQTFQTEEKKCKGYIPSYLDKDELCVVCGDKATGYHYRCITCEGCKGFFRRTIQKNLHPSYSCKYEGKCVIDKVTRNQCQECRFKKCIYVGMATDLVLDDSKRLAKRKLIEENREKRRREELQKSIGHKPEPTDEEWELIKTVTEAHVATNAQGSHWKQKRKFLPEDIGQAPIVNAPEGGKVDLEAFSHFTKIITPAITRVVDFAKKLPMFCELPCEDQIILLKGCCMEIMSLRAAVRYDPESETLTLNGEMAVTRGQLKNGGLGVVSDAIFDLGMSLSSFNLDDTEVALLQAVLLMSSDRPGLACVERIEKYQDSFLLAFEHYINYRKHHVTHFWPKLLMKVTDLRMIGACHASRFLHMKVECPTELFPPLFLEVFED
# Procedure, shortened: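 TR-UAS-bla GripTite HEK293 cells in 2% charcoal/dextran FBS medium; compounds 0.59 nM to 92 uM with T3 at 0.4nM final, 18 h at 37 C. Beta-lactamase read by CCF4 fluorescence (460/530 nm); Hill fits gave IC50 and efficacy.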
# [3] = qHTS assay for small molecule agonists of the antioxidant response element (ARE) signaling pathway (AID 651741; active = well fitted activation curve with a large enough effect in the signal ratio; the % refers to the signal ratio)
# Procedure, shortened: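 CellSensor ARE-bla HepG2 cells (2,000/well) carrying ARE-driven beta-lactamase, exposed 16 h at 37 C. LiveBLAzer B/G FRET substrate added for 2 h at room temperature; fluorescence intensity read.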
# [4] = qHTS assay for small molecule activators of the p53 signaling pathway (AID 651743; active = well fitted activation curve with a large enough effect in the signal ratio, not every such curve was filed as active; the % refers to the signal ratio; note: series mostly up to about 92 µM); details: HCT-116 p53RE-bla, beta-lactamase FRET ratio, 16 h; activation: active compounds read high
# Procedure, shortened: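 p53RE-bla HCT-116 cells carrying a beta-lactamase reporter under p53 response elements were exposed to compounds for 16 hours at 37 C. Reporter activity read as fluorescence after 2 hours at room temperature with LiveBLAzer B/G FRET substrate.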
# [5] = qHTS assay for small molecule activators of the nuclear factor-kappa B (NF-kB) signaling pathway (AID 651749; active = well fitted activation curve with a large enough effect in the signal ratio; the % refers to the signal ratio; note: series mostly up to about 77 µM); details: NF-kB-bla ME-180 cells, beta-lactamase FRET ratio, 16 h; active compounds read high
# Procedure, shortened: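 NF-kB-bla ME-180 cells carrying a beta-lactamase reporter under an NF-kB response element, 2,000 cells/well, exposed to compound for 16 hr at 37C; FRET-based beta-lactamase fluorescence read-out of pathway activation.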
# [6] = qHTS assay for environmental chemicals that activate the Aryl hydrocarbon Receptor (AhR) signaling pathway (AID 651777); details: 1A2-DRE human hepatoma cells, luciferase, 24 h; activation: active compounds read high; note: nearly all actives have a fitted effect of over 15% in size; note: potency is the fitted concentration of half-maximal effect
# Procedure, shortened: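 Stable CYP1A2 promoter/DRE-luciferase human hepatoma line treated 24 hr; One-Glo luminescence, 30 min RT.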
# [7] = biological target: Peroxisome proliferator-activated receptor alpha (Homo sapiens) (UniProt Q07869); test: qHTS assay for small molecule agonists of the peroxisome proliferator-activated receptor alpha (PPARalpha) signaling pathway (AID 651778); details: PathHunter PPARalpha complementation, chemiluminescence, 6 h; active compounds read high
# Chain of Peroxisome proliferator-activated receptor alpha (Homo sapiens) (Q07869 whole entry, looked up, the tested form may be a part): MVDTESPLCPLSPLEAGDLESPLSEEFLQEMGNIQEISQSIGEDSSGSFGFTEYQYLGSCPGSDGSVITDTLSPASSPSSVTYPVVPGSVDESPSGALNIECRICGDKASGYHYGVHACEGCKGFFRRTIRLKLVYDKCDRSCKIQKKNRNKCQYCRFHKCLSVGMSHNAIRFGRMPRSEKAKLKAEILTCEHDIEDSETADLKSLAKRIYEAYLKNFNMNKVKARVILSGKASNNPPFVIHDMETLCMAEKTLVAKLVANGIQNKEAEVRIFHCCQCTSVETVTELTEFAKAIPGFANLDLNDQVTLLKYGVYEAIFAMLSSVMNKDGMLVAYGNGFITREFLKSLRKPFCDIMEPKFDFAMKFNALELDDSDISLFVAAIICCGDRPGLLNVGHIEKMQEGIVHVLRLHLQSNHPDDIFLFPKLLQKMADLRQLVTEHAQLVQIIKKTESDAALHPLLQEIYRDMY
# Procedure, shortened: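 Enzyme-fragment complementation assay in which ligand-bound PPARalpha translocates and forms an active enzyme that generates chemiluminescence. Cells were plated overnight, exposed to compound for 6 hr at 37 C, and then given detection reagent for 60 min at room temperature.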
# [8] = biological target: Luciferin 4-monooxygenase (Photinus pyralis) (UniProt P08659); test: Biochemical firefly luciferase enzyme assay for NPC (AID 624030);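 note: purified P. pyralis luciferase at 10 nM with luciferin and ATP substrate; series mostly up to about 59 µM; nearly all actives have a fitted effect of over 70% in size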
# Chain of Luciferin 4-monooxygenase (Photinus pyralis) (P08659 whole entry, looked up): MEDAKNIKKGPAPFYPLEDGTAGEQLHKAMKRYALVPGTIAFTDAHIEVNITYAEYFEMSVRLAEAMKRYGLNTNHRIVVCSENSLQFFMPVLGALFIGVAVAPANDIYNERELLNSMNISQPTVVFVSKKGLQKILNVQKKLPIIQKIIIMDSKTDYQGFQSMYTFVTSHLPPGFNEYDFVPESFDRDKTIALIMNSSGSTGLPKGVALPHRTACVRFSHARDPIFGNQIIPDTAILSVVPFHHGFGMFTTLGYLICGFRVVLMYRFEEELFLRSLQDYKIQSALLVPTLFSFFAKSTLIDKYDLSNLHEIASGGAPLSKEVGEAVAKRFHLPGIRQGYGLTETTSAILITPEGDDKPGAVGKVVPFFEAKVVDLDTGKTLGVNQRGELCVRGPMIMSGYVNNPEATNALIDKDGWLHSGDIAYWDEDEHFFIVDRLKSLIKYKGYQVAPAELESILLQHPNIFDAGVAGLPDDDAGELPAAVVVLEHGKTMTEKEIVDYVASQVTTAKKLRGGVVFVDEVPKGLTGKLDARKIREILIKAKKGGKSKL
# Procedure, shortened: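 Purified P. pyralis luciferase at 10 nM in 50 mM Tris Acetate (final), luminescence read within 5 minutes of enzyme addition to compounds. Activity normalised to PTC124 versus DMSO; concentration-response curves classed by r2, magnitude and activity.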
# [9] = S16 Schwann cell viability assay (CellTiter-Glo assay) (AID 624031);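 note: native untransfected S16 rat Schwann cells; cellular ATP luminescence as a viability measure; series mostly up to about 58 µM; nearly all actives have a fitted effect of over 70% in size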
# Procedure, shortened: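 Concentration-effect curves come from CellTiter-Glo luminescence of S16 rat Schwann cells after 24 h compound exposure. Each reading was normalized to DMSO wells (0%) and wells without cells, and curves were ranked by r2 and response magnitude.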
# [10] = biological target: Tumor necrosis factor (Homo sapiens) (UniProt P01375); test: qHTS assay to identify small molecules that stimulate Tumor Necrosis Factor-alpha (TNF-alpha) secretion (AID 651757; active = well fitted curve in the direction sought with a large enough effect in the signal ratio; the % refers to the signal ratio)
# Chain of Tumor necrosis factor (Homo sapiens) (P01375 whole entry, looked up): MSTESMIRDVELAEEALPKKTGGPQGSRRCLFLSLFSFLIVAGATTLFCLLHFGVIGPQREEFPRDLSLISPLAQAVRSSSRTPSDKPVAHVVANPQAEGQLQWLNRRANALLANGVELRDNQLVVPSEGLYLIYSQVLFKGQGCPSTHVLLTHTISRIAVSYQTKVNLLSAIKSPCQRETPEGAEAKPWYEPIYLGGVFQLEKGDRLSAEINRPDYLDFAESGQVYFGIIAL
# Procedure, shortened: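 THP-1 cells (3000/well) exposed to compounds 17 hrs at 37 C. Secreted TNF-alpha detected by HTRF with cryptate- and XL665-labeled anti-TNF-alpha antibodies after 3 hr at room temperature.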
# [11] = S16 Schwann cell PMP22 intronic element firefly luciferase assay (AID 624032); note: series mostly up to about 58 µM; nearly all actives have a fitted effect of over 30% in size
# Procedure, shortened: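 Rat S16 Schwann cells stably carrying firefly luciferase driven by a PMP22 intronic element, in 10% FBS, treated 24 h at 37 C. ONE-Glo luminescence normalized to PTC124 control and DMSO (0%); curves classed by r2, magnitude and activity.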
# [12] = qHTS assay for small molecule disruptors of the mitochondrial membrane potential - 1 hr assay (AID 651754; calls by dose curve; note: nearly all actives have a fitted effect of over 35% in size; note: potency is the fitted concentration of half-maximal effect)
# Procedure, shortened: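 HepG2 cells, attached overnight, were exposed to compound for 1 hr at 37C, then stained 30 min with a potentiometric dye. Ratio of red aggregate (590nm) to green monomer (535nm) fluorescence reports membrane potential; collapse shifts signal toward green.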
# [13] = qHTS assay for small molecule disruptors of the mitochondrial membrane potential - 5 hr assay (AID 651755; calls by dose curve; note: potency is the fitted concentration of half-maximal effect; nearly all actives have a fitted effect of over 40% in size)
# Procedure, shortened: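 HepG2 cells (2,000/well), attached overnight, exposed to compound 5 hr at 37C, then Mito-MPS dye 30 min. Fluorescence read for monomers (490/535 nm) and aggregates (540/590 nm).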
# [14] = S16 Schwann cell PMP22 intronic element beta-lactamase assay (AID 624044; calls by dose curve; note: nearly all actives have a fitted effect of over 15% in size; note: potency is the fitted concentration of half-maximal effect)
# Procedure, shortened: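 Rat S16 Schwann cells with beta-Lac driven by a PMP22 intronic element, compound-treated 24 h at 37 °C. LiveBLAzer FRET B/G read: 460 nm normalized to potassium clavulanate vs DMSO; 535 nm FRET as viability; concentration-effect curves classified.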
smiles,measurement,setting,value
CO[C@H]1C=CO[C@@]2(C)Oc3c(C)c(O)c4c(O)c(c(/C=N/N5CCN(C)CC5)c(O)c4c3C2=O)NC(=O)/C(C)=C\C=C[C@H](C)[C@H](O)[C@@H](C)[C@@H](O)[C@@H](C)[C@H](OC(C)=O)[C@@H]1C,Potency,[1],inactive
CCCCOC(=O)CC(CC(=O)OCCCC)(OC(C)=O)C(=O)OCCCC,activity change % (negative = inhibition),[2],12.8%
same,Potency,[3],inactive
same,activation,[4],-5.7%
same,activation,[5],-0.845%
same,activation,[6],0.777%
same,max response,[7],5.65%
O=[N+]([O-])c1ccc(/C=N\O)o1,Potency,[1],inactive
O=C(N/N=C/c1ccc([N+](=O)[O-])o1)c1ccc(O)cc1,Potency,[1],inactive
CCOc1ccccc1C(N)=O,activity change % (negative = inhibition),[2],7.81%
same,Potency,[8],inactive
same,Potency,[9],inactive
same,Potency,[3],inactive
same,activation,[4],1.59%
same,outcome,[10],inactive
same,activation,[6],0.471%
same,max response,[7],-1.03%
C[C@H]1O[C@@H](O[C@H]2CC[C@@]3(C)[C@H](CC[C@@H]4[C@@H]3C[C@@H](O)[C@]3(C)[C@@H](C5=CC(=O)OC5)CC[C@]43O)C2)C[C@H](O)[C@@H]1O[C@H]1C[C@H](O)[C@H](O[C@H]2C[C@H](O)[C@H](O[C@@H]3O[C@H](CO)[C@@H](O)[C@H](O)[C@H]3O)[C@@H](C)O2)[C@@H](C)O1,Potency,[1],inactive
COc1ccc(C(Cl)=C(c2ccc(OC)cc2)c2ccc(OC)cc2)cc1,activity change % (negative = inhibition),[2],-9.92%
same,Potency,[1],inactive
same,Potency,[8],inactive
same,Potency,[9],inactive
same,Potency,[11],inactive
same,activation,[4],2.35%
same,activation,[5],3.39%
same,Potency,[12],15 µM (active)
same,Potency,[13],18.8 µM (active)
same,outcome,[10],inactive
same,activation,[6],-0.915%
same,max response,[7],-4.66%
C[C@@]12C(=O)OC(=O)[C@]1(C)C1CCC2O1,Potency,[1],inactive
CCN[C@@H]1C[C@H](N)[C@@H](OC2OC(CN)=CCC2N)[C@H](O)[C@H]1O[C@H]1OC[C@](C)(O)[C@H](NC)[C@H]1O (some centres not stated),Potency,[1],inactive
OC[C@H]1O[C@@H]2O[C@H]3[C@H](O)[C@@H](O)[C@@H](O[C@H]4[C@H](O)[C@@H](O)[C@@H](O[C@H]5[C@H](O)[C@@H](O)[C@@H](O[C@H]6[C@H](O)[C@@H](O)[C@@H](O[C@H]7[C@H](O)[C@@H](O)[C@@H](O[C@H]8[C@H](O)[C@@H](O)[C@@H](O[C@H]1[C@H](O)[C@H]2O)O[C@@H]8CO)O[C@@H]7CO)O[C@@H]6CO)O[C@@H]5CO)O[C@@H]4CO)O[C@@H]3CO,activity change % (negative = inhibition),[2],2.69%
same,Potency,[1],inactive
same,Potency,[8],inactive
same,Potency,[9],inactive
same,Potency,[11],inactive
same,Potency,[3],inactive
same,activation,[5],-1.13%
same,outcome,[10],inactive
same,max response,[7],-4.97%
COc1ccc(C(=O)c2ccccc2)c(O)c1,activity change % (negative = inhibition),[2],-24% and 5.53%
same,Potency,[1],35.5 µM (active)
same,Potency,[9],inactive
same,Potency,[11],inactive
same,activation,[4],-2.61% and -3.01%
same,activation,[5],0.344% and -5.21%
same,outcome,[10],inactive
same,activation,[6],8.63% and 11.4%
same,max response,[7],1.86% and -0.894%
NCCNc1cccc2ccccc12,activity change % (negative = inhibition),[2],-5.49%
same,Potency,[1],inactive
same,Potency,[8],inactive
same,Potency,[14],inactive
same,Potency,[3],inactive
same,activation,[4],1.04%
same,activation,[5],-0.261% and 2.79%
same,Potency,[12],inactive
same,Potency,[6],39.8 µM (active)
same,max response,[7],-2.74% and -3.34%
CC(O)Cn1cnc2c1c(=O)n(C)c(=O)n2C (configuration not stated),Potency,[1],inactive
C=C[C@@]1(C)CC(=O)[C@]2(O)[C@@]3(C)[C@@H](O)CCC(C)(C)[C@@H]3[C@H](O)[C@H](OC(C)=O)[C@@]2(C)O1,activity change % (negative = inhibition),[2],10.4%
same,Potency,[1],inactive
same,Potency,[8],inactive
same,Potency,[14],0.707 µM (active)
same,activation,[4],-4.19%
same,Potency,[6],17.8 µM (active)
same,max response,[7],0.227%
CC(CNC1CCCCC1)OC(=O)c1ccccc1 (configuration not stated),Potency,[1],inactive
CC(=O)O[C@]1(C(C)=O)CC[C@H]2[C@@H]3C=C(C)C4=CC(=O)CC[C@]4(C)[C@H]3CC[C@@]21C,Potency,[1],inactive
NS(=O)(=O)c1cc2c(cc1Cl)NC(CC1CCCC1)NS2(=O)=O (configuration not stated),Potency,[1],inactive
CC1(C)OC[C@@H]2O[C@@]3(C(=O)O)OC(C)(C)O[C@H]3[C@@H]2O1,activity change % (negative = inhibition),[2],-3.12%
same,Potency,[1],inactive
same,Potency,[3],inactive
same,activation,[5],0.144%
same,activation,[6],1.2%
same,max response,[7],-1.9%
CN(C)C(=O)Nc1ccc(Cl)c(Cl)c1,activity change % (negative = inhibition),[2],-2.96%
same,Potency,[1],inactive
same,Potency,[8],inactive
same,Potency,[9],inactive
same,Potency,[11],inactive
same,activation,[4],3.41%
same,max response,[7],0.591%
CCCCCCCCCCCCCCCC(=O)O,activity change % (negative = inhibition),[2],13.6%
same,Potency,[8],inactive
same,Potency,[9],inactive
same,Potency,[14],inactive
same,Potency,[3],inactive
same,activation,[4],1.38%
same,activation,[5],-0.401%
same,activation,[6],0.499%
O=C1OC(CN2CCOCC2)CN1/N=C/c1ccc([N+](=O)[O-])o1 (configuration not stated),Potency,[1],inactive
N#C/C(=C1\SCC(c2ccccc2Cl)S1)n1ccnc1 (configuration not stated),Potency,[1],inactive
Nc1nc(Cl)nc2c1ncn2[C@@H]1O[C@H](CO)[C@@H](O)[C@@H]1F,Potency,[1],inactive
CCCCCCCC/C=C\CCCCCCCCN,activity change % (negative = inhibition),[2],-4.57%
same,Potency,[1],inactive
same,Potency,[8],inactive
same,Potency,[9],inactive
same,activation,[4],4.37%
same,activation,[6],-0.319%
same,max response,[7],0.202%
